MsrA inhibitor: bovine MsrA inhibition | purified bovine MsrA, absorbance read-out | inhibition, % at 15.5 µM | 360,000 compounds, 0.75% hits | AID 651718; in the data active means inhibition above about 4.5%;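 further: 0% = vehicle wells with enzyme and 100% = reference inhibitor wells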
MsrA act: activators of bovine methionine sulfoxide reductase A; purified bovine MsrA, absorbance read-out; activation, % at 10.6 µM; 360,000 compounds, 0.3% hits; AID 602163; in the data active means activation above about 7.5%;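 further: 0% = vehicle and 100% = reference activator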
rCAG RNA binder: r(CAG) repeat RNA binding | TO-PRO-1 dye displacement fluorescence | inhibition, % at 3 µM | 370,000 compounds, 1.3% hits | AID 651821;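 active means inhibition above the plate cutoff, the mean of all test compounds on that plate plus 3 SD, cut at about 35% in these data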;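 further: 0% = DMSO alone and 100% = 100 µM mitoxantrone as full dye displacement; higher means more dye released from RNA so lower well fluorescence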
NadD inh: blocks S. aureus nicotinate mononucleotide adenylyltransferase | purified NadD enzyme, colorimetric absorbance read-out | inhibition, % at 20 µM | 360,000 compounds, 0.78% hits; in the data active means inhibition above about 26%
rCAG bind conf: r(CAG) RNA repeat binding, confirmation. inhibition, % at 3 µM. TO-PRO-1 dye displacement fluorescence. shares compounds with rCAG RNA binder. AID 652065. 4,300 compounds, 70% hits;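 active means inhibition above a per-plate cutoff, the mean inhibition of sample wells plus 3 SD, cut at about 35% in these data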;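 further: loss of TO-PRO-1 fluorescence as compound displaces dye from 1x1 AA loop RNA; 0% = DMSO only wells and 100% = 100 µM mitoxantrone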
dCAG dye counter: DNA CAG dye complex inhibition counter-screen; AID 652068; d(CAG) DNA oligo TO-PRO-1 dye displacement, fluorescence; shares compounds with rCAG RNA binder; 4,300 compounds, 94% hits; inhibition, % at 3 µM;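 active means inhibition above its plate's cutoff, the mean test-well inhibition plus 3 SD, cut at about 4.8% in these data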;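 further: 0% = DNA dye mix with DMSO and 100% = 100 µM mitoxantrone; hits displace the dye from DNA and so lower well fluorescence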
dCAG dye DR: DNA CAG dye complex inhibition, dose response counter-screen; 250 compounds, 20% hits; shares compounds with rCAG RNA binder; AID 686960; IC50, µM; DNA CAG/GTC duplex TO-PRO-1 dye displacement fluorescence; in the data active means IC50 below about 10 µM
* = called active by the depositor; i = inactive; . = no result shown. Rows were chosen to be rich in hits. Some 2.7% of all compounds tested hit in one or more screens of this group.

SMILES	MsrA inhibitor	MsrA act	rCAG RNA binder	NadD inh	rCAG bind conf	dCAG dye counter	others
O=C(Nc1cc(S(=O)(=O)Nc2ccccc2Cl)ccc1O)c1cc2c(s1)CCCC2	1	-3	48*	27	67*	26*
Cc1cc(OCC(=O)NC(Cc2ccc(Cl)cc2)C(=O)O)c2c(C)cc(=O)oc2c1 (stereo unspecified)	1	-2	22	6	.	.
Cc1cccc(C)c1NC(=O)CN(C)C(=O)CC1OC(=O)c2ccccc21 (stereo unspecified)	0	-5	-3	-4	.	.
Nc1cc(Cl)ccc1N1CCCCC1	-1	-5	-4	0	.	.
Cc1nc(N)sc1C(=O)N/N=C/c1ccccc1[N+](=O)[O-]	3	-18	2	2	.	.
O=C(O)Cn1c(=O)c2c3c(sc2n(Cc2ccc(Cl)cc2Cl)c1=O)CCCC3	0	-1	44*	1	58*	19*
O=C(CSc1nc2ccccc2nc1N1CCCCC1)NCc1ccc(Cl)cc1Cl	.	.	6	.	.	.
CCOC(=O)CN1N=C(c2ccc(Cl)cc2)CCC1=O	1	-1	-2	-2	.	.
O=C(COc1ccc(F)cc1Cl)Nc1ccc(S(=O)(=O)Nc2nccs2)cc1	0	-2	43*	-5	40*	13*
O=C(O)Cn1cc(/C=C2/NC(=O)N(c3ccc(Cl)cc3)C2=O)c2ccccc21	1	-3	61*	1	62*	21*
CSc1nc(NCCOCCO)c2sc3nc(-c4ccco4)c4c(c3c2n1)CCC4	0	-5	52*	22	38*	18*	dCAG dye DR=i
CCOC(=O)c1ccc(NC(=S)NNC(=O)c2cc(-c3cccnc3)nc3ccccc23)cc1	1	-1	78*	22	80*	37*
O=C(NNC(=O)C1CC1)c1cc(Br)c(Br)s1	1	-2	36*	2	37*	13*
COc1nccc(C(F)(F)F)c1C(=O)Nc1ccc(Cl)cc1	2	-6	-2	-1	.	.
CC(=O)Nc1ccc(SC[C@H](C)CN2CC[C@H](O)CCC2=O)cc1	-1	0	-1	-4	.	.
CCN1C(=O)/C(=C\c2ccc(-c3ccc([N+](=O)[O-])cc3OC)o2)SC1=Nc1cccc(C(=O)O)c1	1	-2	63*	28	84*	50*
CCOc1ccc(-c2cccc(NS(=O)(=O)c3ccccc3[N+](=O)[O-])c2)nn1	1	-1	35*	3	21	8.5*
C=CCN(CC=C)Cc1cc(=O)oc2cc(C)cc(C)c12	1	-1	4	2	.	.
COc1cccc(/C=N/Nc2snc(SC)c2C#N)c1	2	-10	47*	-6	36*	15*
CC(C)c1c(C#N)c(N)nc(SCC(=O)c2cc3ccccc3oc2=O)c1C#N	0	-3	7	17	.	.
O=C(O)CC/C(=C\c1ccc(Cl)c([N+](=O)[O-])c1)c1nc2ccccc2s1	3	-1	39*	5	41*	10*
COc1cc2c(cc1OC)C(c1ccc([N+](=O)[O-])cc1)NCC2 (stereo unspecified)	1	-3	-1	-2	.	.
CC(C)(C)OC(=O)N1CCC(Cc2cc(-c3cccc(Br)c3)no2)(C(=O)O)CC1	0	0	48*	0	49*	14*	dCAG dye DR=>30
S=C(NCc1ccccc1)NC1CCSc2ccccc21 (stereo unspecified)	0	-2	53*	-3	4	2
O=C(O)c1ccc(CNS(=O)(=O)c2ccc(Oc3ccccc3Cl)cc2)cc1	2	-3	39*	-4	28	6.6*
SMILES	MsrA inhibitor	MsrA act	rCAG RNA binder	NadD inh	rCAG bind conf	dCAG dye counter	others
C=CCN1C(=O)/C(=C\C(C)=C\c2ccccc2)SC1=S	2	-1	1	-2	.	.
COc1cc(/C=C2\SC(=S)N(C(C(=O)O)c3ccccc3)C2=O)cc(OC)c1OC (stereo unspecified)	2	-13	56*	5	64*	24*
Cc1ccc(-c2nnc(SCC(=O)N/N=C/c3c(C)nn(-c4ccccc4)c3C)n2-c2ccccc2)cc1	-1	0	3	12	.	.
CCOC(=O)C1=C(c2ccccc2)N=c2s/c(=C\c3ccc(O)cc3)c(=O)n2C1c1cccs1 (stereo unspecified)	1	-3	37*	35*	36*	20*
CCCCNC(=O)N1CCCC1C(=O)Nc1cccc(OC)c1 (stereo unspecified)	.	.	5	.	.	.
O=C(O)c1ccc(COc2ccccc2/C=C2\NC(=O)N(Cc3ccccc3)C2=O)cc1	2	-11	43*	1	46*	11*
Cc1[nH]c2ccccc2c1CC(=O)Nc1ccc(Nc2cccnc2)c(Br)c1	0	.	12	.	.	.
Cc1ccc(-n2c(COc3ccccc3)nnc2SCC(=O)Nc2ccccc2-c2ccccc2)cc1	.	.	6	.	.	.
Cn1c2ccccc2c2cc(/C=C(\NC(=O)c3ccccc3)C(=O)O)ccc21	3	-7	37*	1	26	8.0*
C=CCSC1=N/C(=C\C=C\c2ccco2)C(=O)S1	0	6	58*	6	45*	21*	dCAG dye DR=i
COC(=O)[C@]12CCCCC=C1N(CCC1=CCCCC1)C(=O)[C@H](CC(=O)NCCc1ccccc1OC)C2	-1	0	5	0	.	.
O=C(CSc1nnc(-c2ccccc2)n1-c1ccc(Cl)cc1)NN=Cc1c[nH]c2ccccc12	.	.	10	.	.	.
Cc1noc(NS(=O)(=O)c2ccc(NC(=O)CCN3C(=O)c4ccccc4C3=O)cc2)c1C	0	-2	14	1	.	.
COc1ccccc1C=NNC(=O)NN=Cc1ccccc1OC	1	-3	4	5	.	.
COc1ccccc1Nc1nc2ccccc2n2cnnc12	1	-3	77*	-10	7	1
O=C(Nc1ccc(S(=O)(=O)N2CCOCC2)cc1)c1cc(-c2ccccc2O)n[nH]1	-1	4	35*	-4	24	7.9*
Cc1ccc(C2=Nn3c(COc4ccc(Cl)cc4)nnc3SC2CC(=O)O)cc1 (stereo unspecified)	-1	-4	47*	3	42*	11*
O=C(CSc1nnc(-c2ccco2)n1-c1ccc(Cl)cc1)Nc1ccc(S(=O)(=O)Nc2nccs2)cc1	.	.	62*	.	57*	20*
O=C(O)c1ccccc1/C=N/NC(=O)c1cc(-c2ccco2)nc2ccccc12	3	-2	35*	9	45*	21*
CC(=O)Nc1ccc(S(=O)(=O)Nc2nc3ccc(C)cc3s2)cc1	1	-4	22	-2	.	.
CC(OC(=O)c1ccc(C#N)cc1)C(=O)Nc1ccc(Cl)cn1 (stereo unspecified)	0	-5	-3	-1	.	.

Source: PubChem
